Experimental data reported in PubChem BioAssay (NCI).
The panel holds about 79,000 compounds, 15% with a hit somewhere; the sample as a whole holds those more often. Values without a mark were called inactive. The source made the active and inactive calls. No stated cut-off is given here; in the data, active means growth inhibition above about 70%; inactive means the rest.

How the values were obtained:
[1] = NCI Yeast Anticancer Drug Screen. Data for the rad50 strain (AID 155);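 further: 0% = growth of vehicle-only cultures of the same strain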; details: S. cerevisiae rad50 strain growth inhibition, hits give high values
Outline: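 Yeast carrying a defined DNA repair defect were exposed to test compounds, and growth was compared with vehicle-treated controls to give percent inhibition.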

[2] = NCI Yeast Anticancer Drug Screen. Data for the mec2-1 strain (AID 157); details: S. cerevisiae mec2-1 strain, hits give high values
Outline: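 Each compound was tested on mec2-1 yeast, a strain altered in DNA damage repair or cell cycle control. Growth inhibition is reported relative to vehicle.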

[3] = NCI Yeast Anticancer Drug Screen. Data for the sgs1 mgt1 strain (AID 161);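 further: 0% = growth of cultures given vehicle only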; details: S. cerevisiae sgs1 mgt1 strain, hits give high values
Outline: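 Inhibition of yeast growth, normalised to vehicle-treated controls, is reported for a strain bearing genetic alterations in DNA damage repair.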

[4] = NCI Yeast Anticancer Drug Screen. Data for the cln2 rad14 strain (AID 165);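 further: 0% = growth equal to vehicle treated cultures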; details: S. cerevisiae cln2 rad14 strain, hits give high values
Outline: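 Test compounds were added to cln2 rad14 yeast cultures; inhibition of growth was then determined by comparison with vehicle treatment.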

[5] = NCI Yeast Anticancer Drug Screen. Data for the bub3 strain (AID 167); details: S. cerevisiae bub3 mutant strain, hits give high values
Outline: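 Compounds were applied to a genetically altered yeast strain carrying a cell-cycle control defect. Growth inhibition was scored against vehicle-treated controls.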

[6] = NCI Yeast Anticancer Drug Screen. Data for the mlh1 rad18 strain (AID 175); details: S. cerevisiae mlh1 rad18 strain growth inhibition, hits give high values
Outline: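 Inhibition values reflect reduced growth of mutant yeast versus vehicle-treated controls following compound exposure; the mutations affect DNA damage repair.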

[7] = at 5.0 µM (retest, dose inferred, filed as 0.5)
[8] = at 50.0 µM (retest, dose inferred, filed as 5.0)

| Compound | growth inhibition [1, 7] | growth inhibition [1, 8] | growth inhibition ([1]; at 50.0 µM) | growth inhibition [2, 7] | growth inhibition [2, 8] | growth inhibition ([2]; at 50.0 µM) | growth inhibition [3, 7] | growth inhibition [3, 8] | growth inhibition ([3]; at 50.0 µM) | growth inhibition [4, 7] | growth inhibition [4, 8] | growth inhibition ([4]; at 50.0 µM) | growth inhibition [5, 7] | growth inhibition [5, 8] | growth inhibition ([5]; at 50.0 µM) | growth inhibition [6, 7] | growth inhibition [6, 8] | growth inhibition ([6]; at 50.0 µM) |
| --- | --- | --- | --- | --- | --- | --- | --- | --- | --- | --- | --- | --- | --- | --- | --- | --- | --- | --- |
| CC(C)c1ccc(S(=O)(=O)c2ccc([N+](=O)[O-])cc2[N+](=O)[O-])cc1 | 98% (active) | 91% (active) | 93.8% (active) | 100% (active) | 97% (active) | 96.5% (active) | 100% (active) | 97% (active) | 96.8% (active) | 76% (active) | 94% (active) | 94.5% (active) | 95% (active) | 96% (active) | 96.2% (active) | 99% (active) | 95% (active) | 96.2% (active) |
| CCOC(=O)C(C(C)=O)C1=C(Cl)C(=O)c2ccccc2C1=O (configuration not stated) | 94% (active) | 100% (active) | 99.3% (active) | 89% (active) | 100% (active) | 99.5% (active) | 96% (active) | 100% (active) | 99.5% (active) | 77% (active) | 100% (active) | 89.7% (active) | 96% (active) | 100% (active) | 97.5% (active) | 84% (active) | 99% (active) | 99.3% (active) |
| O=C(O)c1ccc2c3c(ncnc13)-c1ccccc1C2=O | 22% | 96% (active) | 62% | 43% | 98% (active) | 45% | 10% | 86% (active) | 61% | 36% | 88% (active) | 34.5% | 36% | 90% (active) | 55.5% | 28% | 98% (active) | 74.6% (active) |
| CCOC(=N)CCCSSc1ccc(N=[N+]=[N-])cc1 | 15% | 99% (active) | 98.7% (active) | -15% | 99% (active) | 99.2% (active) | -5% | 97% (active) | 99% (active) | -7% | 97% (active) | 98.5% (active) | -7% | 99% (active) | 98.8% (active) | -3% | 99% (active) | 99.2% (active) |
| O=C(O)/C(=C\c1ccc(F)cc1)c1ccccc1 | -3% | -12% | 48% | -18% | -9% | 64.9% | -4% | -16% | 11.9% | 29% | 11% | 38.8% | 3% | 28% | 70.8% (active) | -12% | 9% | 50.2% |
| CCCC(O)C[N+](=O)[O-] (configuration not stated) | 6% | 71% (active) | 48.2% | -1% | 6% | 13.2% | -2% | 9% | 15.2% | -1% | 1% | 4.5% | -1% | 4% | 13.5% | 0% | 14% | 11.8% |
| O=[N+]([O-])c1cc2cccnc2c2ncccc12 | -8% | -15% | 63% | -43% | -18% | 41.1% | -5% | 20% | 81.2% (active) | -8% | 21% | 62.2% | -21% | -86% | 34.4% | 4% | 22% | 76.2% (active) |
| COc1nc(Nc2ccc(/C=C/c3ccc(Nc4nc(OC)nc(N(CCO)CCO)n4)cc3S(=O)(=O)O)c(S(=O)(=O)O)c2)nc(N(CCO)CCO)n1 | -4% | 53% | 14.2% | -4% | 37% | 58.9% | -3% | 51% | 45.8% | -1% | 17% | 5.8% | -4% | 28% | 3.2% | 0% | 49% | 80.4% (active) |
| CCN(CC)c1ccc(SC#N)cc1 | 1% | 93% (active) | 91.2% (active) | -39% | 94% (active) | 95.1% (active) | 0% | 95% (active) | 58% | -3% | 88% (active) | 90.2% (active) | 10% | 96% (active) | 97.5% (active) | -3% | 95% (active) | 93.6% (active) |
| CCOC(=O)C(C(=O)OCC)C(=O)c1ccccc1C(=O)c1ccccc1 | -12% | 44% | 60.8% | -17% | 23% | 34% | -9% | 55% | 56.9% | -2% | 2% | 14.8% | -3% | 32% | 51.5% | 1% | 59% | 80.6% (active) |
| O=C1C(=O)N(C(=O)c2ccc(Cl)c(Cl)c2)c2ccc(Cl)cc21 | -6% | -4% | 13.6% | -9% | 2% | 24.4% | -7% | 6% | 35.2% | -9% | -20% | 10.8% | -6% | 56% | 91.6% (active) | -8% | 12% | 64% |
| Nc1ccc(/C=C/c2ccccc2)cc1 | 3% | 61% | 87.5% (active) | -9% | 33% | 80.3% (active) | -2% | 47% | 81.5% (active) | -10% | 45% | 82.8% (active) | -2% | 44% | 95.5% (active) | 3% | 73% (active) | 94% (active) |
| Cn1cnc([N+](=O)[O-])c1Sc1nc2cccnc2s1 | 45% | 80% (active) | 79.5% (active) | 34% | 77% (active) | 77.1% (active) | 40% | 59% | 67.8% | 29% | 44% | 52% | 38% | 68% | 71.8% (active) | 54% | 90% (active) | 75.6% (active) |
| CC(C)c1ccc2nc3ccc(C(=O)NCCN4CCN(c5ccccc5)CC4)cn3c(=O)c2c1 | 18% | 97% (active) | 12.1% | -9% | 98% (active) | 16.6% | 18% | 99% (active) | 13.2% | 3% | 97% (active) | -7.8% | 14% | 98% (active) | -7.5% | 4% | 97% (active) | 5.15% |
| CCOC(=O)C(CCc1ccccc1[N+](=O)[O-])C(C)=O (configuration not stated) | 4% | 61% | 78.9% (active) | 2% | 11% | 27.6% | -3% | 42% | 66.8% | -1% | 8% | -8.55% | -3% | 8% | 54% | -20% | 45% | 69.7% |
| OCc1ccccc1CC(O)(c1ccccc1)c1ccccc1 | -7% | 92% (active) | 97.8% (active) | -8% | 87% (active) | 97.3% (active) | -7% | 94% (active) | 95.8% (active) | -3% | 70% (active) | 75.5% (active) | -19% | 11% | 88.5% (active) | -20% | 90% (active) | 94.4% (active) |
| Cc1ccc2c(c1)CC1(C2)Cc2ccc(C)cc2C1=O (configuration not stated) | 6% | 73% (active) | 25.4% | -20% | 85% (active) | 17.6% | -28% | 75% (active) | 54.3% | 29% | 39% | 21.4% | -5% | 88% (active) | 64.8% | 5% | 65% | 44.1% |
| CC1=NC(=Cc2ccc(Cl)cc2)C(=O)N1n1c(-c2ccccc2)nc2ccccc2c1=O | -8% | 59% | 67.3% | -10% | 83% (active) | 70.2% (active) | -7% | 71% (active) | 86% (active) | -24% | 83% (active) | 80% (active) | -6% | 87% (active) | 82% (active) | 5% | 59% | 81.5% (active) |
| COc1ccc(NC(=O)CCC(NS(=O)(=O)c2ccc(C)cc2)C(=O)O)cc1 (configuration not stated) | -6% | -3% | 19.4% | -4% | -5% | 8.6% | -7% | -23% | 7.7% | -8% | -17% | 10.4% | -2% | 2% | 51.9% | -3% | -3% | 19.1% |
